The results in this text go back to PubChem BioAssay AID504848 (National Center for Advancing Translational Sciences (NCATS), 2011).

SMILES strings stand for the structures. Among all 2,300 compounds or so, about 1,400 (61%) were called active. Roughly 29% stayed inconclusive and do not appear here. Calls follow the shape of the dose curve; as a rule, active = well fitted inhibition curve with a large enough effect; inconclusive = small, poorly fitted or top-dose-only effect, or effect the other way; inactive = no such curve, though single readings can be large or run the other way. So high a share suggests a set chosen from earlier hits. The list shows a part of the results.
Potency is read from the fitted curve at half-maximal effect.

The assay in a line: Confirmation screen for delayed death inhibitors of the malarial parasite plastid, 96 hour incubation. Also: nearly all actives have a fitted effect of over 60% in size. The following applies: P. falciparum luciferase growth in erythrocytes; series mostly up to 28.7 µM. The gist of the method: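 Two-generation (96 h, 37 C) exposure of P. falciparum carrying an integrated firefly luciferase reporter in erythrocytes, 0.1% parasitemia and 2% hematocrit final, Albumax-supplemented RPMI. Luminescence decrease measures growth inhibition.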
For the compound `O=C(O)c1ccc(/C=N/NC(=O)c2ccc3c(c2)OCCO3)cc1`, the Potency result is “inactive”.

As for `CCOc1ccc(N(C(=O)c2snc(C(N)=O)c2N)C(C(=O)NCC2CCCO2)c2c[nH]c3ccccc23)cc1` (stereo not given), the Potency is 2.82 µM (active).

For the compound `CSc1ccccc1OCc1cc(C(=O)N(C)CCc2c(C)n[nH]c2C)no1`, the Potency was 10 µM (active).

As to `O=C(CCl)NCCN1C(=O)S/C(=C\c2cccnc2)C1=O`, the Potency was 5.01 µM (active).

As to `Cc1nn(Cc2c(Cl)cccc2Cl)c(C)c1NC(=O)c1cc(C(C)C)on1`, the Potency entry is “inactive”.

On to `CC(=O)N1CCN(S(=O)(=O)c2cccc(C(=O)NCCC3=CCCCC3)c2)CC1`, for which the Potency is 12.6 µM (active).

`CCNc1nc(NCC)n2c(SCC(=O)Nc3ccccc3F)nnc2n1`: the Potency was 11.2 µM (active).

`CC(C)C[C@@H](NC(=O)[C@H](Cc1ccccc1)NC(=O)c1cnccn1)B(O)O`: the Potency was 0.178 µM (active).

As for `COc1ccccc1CCNC(=O)CCn1nc(C)c2c(C)n(-c3ccccc3)nc2c1=O`, the Potency was 7.94 µM (active).

Regarding `NCCCNc1nc(N)c([N+](=O)[O-])c(NC2CCCCC2)n1`, the Potency was 2.82 µM (active).

With `OC(c1cc(-c2ccc(Cl)cc2)nc2ccccc12)C1CCCCN1` (stereo not given), the Potency was 0.251 µM (active).

With `O=C(N/N=C(\CC(=O)c1cccs1)C(F)(F)F)c1ccncc1`, the Potency result is “inactive”.

With `CCCc1ccc(C(=O)NC(=O)c2ccccc2O)cc1`, the Potency was 0.562 µM (active).

For `Cc1ccc(NC(=O)/C(=C\c2ccc([N+](=O)[O-])cc2)NC(=O)c2ccccc2)cc1`, the Potency is 2.82 µM (active).

`Cc1ccc(C(=O)NNc2c3ccccc3nc3ccccc23)cc1`: the Potency is 10 µM (active).

Turning to `O[C@@H](c1cc(C(F)(F)F)nc2c(C(F)(F)F)cccc12)[C@H]1CCCCN1`, the Potency was 0.178 µM (active).

On to `O=C(NCc1ccc2[nH]c3c(c2c1)CCCC3)c1ccc(S(=O)(=O)N2CCCC2)cc1`, for which the Potency is 12.6 µM (active).

As for `COc1ccc(/C=C2\CCc3ccccc3C2=O)cc1CN1CCOCC1`, the Potency was 15.8 µM (active).

Turning to `CCOC(=O)C1CCCN(C(=O)c2cc3cc4ccc(OC)cc4nc3o2)C1` (stereo not given), the Potency was 7.94 µM (active).

For the compound `Cc1cc[n+]2cc(-c3cccc([N+](=O)[O-])c3)c(-c3cccc([N+](=O)[O-])c3)cc2c1`, the Potency is 0.112 µM (active).

For `COc1cc(OC)c(OC)cc1CN1CCN(C(=O)c2cccc3ccccc23)CC1`, the Potency is 10 µM (active).

`CC(C)C(=O)N1CCN(c2ccc(NC(=O)c3ccc([N+](=O)[O-])o3)cc2)CC1`: the Potency is 4.47 µM (active).

For `COc1ccccc1NC(=O)Cc1nnc(SCC(=O)NC2CCCCC2)n1C`, the Potency entry is “inactive”.

As for `CCOC(=O)c1c(-c2ccc(C)cc2C)csc1NC(=O)CSc1nnnn1C`, the Potency is 3.98 µM (active).

For `COc1cc2c(cc1OC)CN(C(=O)c1cccc(S(=O)(=O)N3CCc4ccccc43)c1)CC2`, the Potency was 11.2 µM (active).

For the compound `COc1cc(C(=O)Nc2ccc(Nc3ccccc3)cc2)cc(OC)c1OC`, the Potency was 5.01 µM (active).

Turning to `CC(c1ccco1)N(C(=O)c1cc(Cl)cc(Cl)c1)c1ccccn1` (stereo not given), the Potency is 12.6 µM (active).

As for `COc1ccc(C(=O)CSc2nnc(C3CCCCC3)n2N)c(OC)c1`, the Potency was 3.16 µM (active).

As to `CCOc1ccccc1CNC(=O)CN1C(=O)CSc2ccc(S(=O)(=O)N3CCOCC3)cc21`, the Potency was 8.91 µM (active).

Consider `C/C=C(\C)C(=O)NCCN1C2=NC[C@H](Cc3ccccc3)N2C[C@H]1Cc1ccc(O)cc1`, for which the Potency is 3.55 µM (active).

As for `CCCCSc1nnc(-c2cc3c(C(F)(F)F)nn(C)c3s2)n1C`, the Potency is 10 µM (active).

Take `Cc1ccnc(NCc2cccc3ccccc23)c1`: the Potency was 10 µM (active).

As for `COc1cccc(CNC(=O)c2cc3oc4ccccc4c3n2C)c1OC`, the Potency entry is “inactive”.

Regarding `COc1cc(C(C)=O)ccc1OCC(O)CN1CCN(c2cc(C)cc(C)c2)CC1` (stereo not given), the Potency is 14.1 µM (active).

In the case of `CCOc1ccc2c(c1)C(N(CCN1CCOCC1)C(=O)Nc1ccccc1)CC(C)(C)O2` (stereo not given), the Potency is 10 µM (active).

In the case of `CCC1CCCCN1CCCNC(=O)Cn1c(=O)c2cccn2c2cccnc21` (stereo not given), the Potency entry was “inactive”.

Turning to `N#Cc1cc(S(=O)(=O)c2ccccc2)c(N)[nH]c1=O`, the Potency entry is “inactive”.

For `CCOC(=O)CNC(c1ccccc1)c1cc(Br)ccc1NC(=O)CCN1CCOCC1` (stereo not given), the Potency is 11.2 µM (active).

With `Cc1ccc2nc(CNC(=O)C3CCC(=O)N(Cc4ccccc4F)C3)cn2c1` (stereo not given), the Potency was 11.2 µM (active).

Regarding `Cc1cc(C)n2nc(SCC(=O)N3CCN(c4ccc(F)cc4)CC3)nc2n1`, the Potency was 12.6 µM (active).

Regarding `CC(=O)c1cccc(Oc2cc(NN3CCCCC3)c([N+](=O)[O-])cc2[N+](=O)[O-])c1`, the Potency is 11.2 µM (active).

Turning to `CCOC(=O)c1c(C)c(-c2ccccc2)n(CC(=O)NCCCN(CC)CC)c1C`, the Potency is 11.2 µM (active).

Consider `CCCNC(=O)COC(=O)c1ccccc1C(=O)c1ccc(Cl)c([N+](=O)[O-])c1`, for which the Potency was 10 µM (active).

In the case of `Fc1cc2nc(-c3ccncc3)[nH]c2cc1F`, the Potency was 3.16 µM (active).

With `CCCc1nnc(NC(=O)CCC(=O)N2CCN(Cc3ccc(Cl)cc3)CC2)s1`, the Potency was 11.2 µM (active).

For the compound `O=C(NC(=C(Cl)Cl)S(=O)(=O)c1ccc(Cl)cc1)c1ccccc1`, the Potency entry is “inactive”.

As to `CCc1noc(C)c1C(=O)NC1CC(C)(C)Cc2c1cnn2-c1ccccc1` (stereo not given), the Potency is 12.6 µM (active).

Turning to `CCc1ccc(Nc2n[n+](-c3ccccc3)c(-c3cccc(Cl)c3Cl)s2)cc1`, the Potency was 2.82 µM (active).

Regarding `CCCNC(=O)c1nnsc1S(=O)(=O)c1ccc(Cl)cc1`, the Potency result is “inactive”.

Turning to `Cc1cc(NC(=O)COC(=O)c2ccccc2S(=O)(=O)N(C)c2ccccc2)no1`, the Potency was 7.94 µM (active).

For `COc1ccc(Cn2c(-c3ccc(Br)cc3)c[n+]3ccccc23)cc1`, the Potency is 0.562 µM (active).

On to `COc1cc(C(=O)/C=C/c2cccnc2)ccc1O`, for which the Potency was 5.01 µM (active).

`COc1ccc(-c2nnc3ccc(SCC(=O)Nc4nc5ccc(C)cc5s4)nn23)cc1OC`: the Potency is 0.158 µM (active).

For the compound `O=C(NC12CC3CC(CC(C3)C1)C2)c1ccc([N+](=O)[O-])o1`, the Potency is 2.24 µM (active).

With `CN(Cc1ccc(Cl)c(Cl)c1)C(=O)C1=CC=CN2CCS(=O)(=O)N=C12`, the Potency is 5.01 µM (active).

Take `COC(=O)[C@]1(CC(C)C)N[C@H](c2ccc(-c3ccc(F)cc3)c(OC)c2)[C@@H]2C(=O)N(C)C(=O)[C@@H]21`: the Potency is 2 µM (active).

For the compound `N#CC(C#N)=C1C=CC=CN1/C(=C\c1ccco1)C(=O)c1ccc(Cl)cc1`, the Potency was 15.8 µM (active).

`C=CCNC(=O)c1onc(CSc2cccc(C)c2)c1C(=O)O`: the Potency entry is “inactive”.

Regarding `CSc1ncccc1C(=O)NC1CC(C)(C)Cc2c1cnn2-c1ccccc1C` (stereo not given), the Potency is 11.2 µM (active).

On to `CSC1=NC(C)(C)C=C(/C=C/c2c(Cl)cccc2Cl)N1`, for which the Potency is 10 µM (active).

Take `C[C@@H]1c2cccc(O)c2C(O)=C2C(=O)[C@@]3(O)C(O)=C(C(N)=O)C(=O)[C@@H](N(C)C)[C@@H]3[C@@H](O)[C@@H]21`: the Potency was 2.51 µM (active).

Consider `Cc1cc(C)n(-c2ccc(C(=O)Nc3ccc(S(=O)(=O)NCc4ccco4)cc3)cc2)n1`, for which the Potency is 8.91 µM (active).

As to `O=C(Nc1ccon1)c1nc[nH]c1C(=O)NCc1ccccc1`, the Potency is 7.94 µM (active).

`S=c1[nH]nc(-c2ccccn2)n1/N=C/c1ccc(-c2ccccc2Br)o1`: the Potency entry was “inactive”.

`Nc1ccccc1SSc1ccccc1N`: the Potency was 7.94 µM (active).

As to `COC(=O)c1c(-c2ccccc2)csc1NC(=O)c1c(-c2ccccc2)noc1C`, the Potency is 14.1 µM (active).

`O=c1cc(CSc2ccc(Cl)cc2)nc(-c2ccccn2)[nH]1`: the Potency is 3.16 µM (active).

As to `COc1ccc(C(=O)NCC(=O)N/N=C/c2ccc([N+](=O)[O-])s2)cc1OC`, the Potency is 6.31 µM (active).

Take `Cc1ccc(NC(=O)COc2ccccc2C#N)cc1S(=O)(=O)N1CCCCCC1`: the Potency was 12.6 µM (active).

As to `Nc1ccccc1C#CC(=O)c1ccccc1`, the Potency was 14.1 µM (active).

As for `CCc1ccc(OCCNC(=O)c2ccccc2SCc2ccccc2)cc1`, the Potency was 12.6 µM (active).

In the case of `COCCCNC(=O)c1cc2cc3cc(OC)ccc3nc2o1`, the Potency was 2.24 µM (active).

Turning to `S=c1[nH]nc(-c2ccccc2)n1/N=C/c1ccc(-c2ccccc2Cl)o1`, the Potency result is “inactive”.

For the compound `O=C(N[C@@H](Cc1ccccc1)C(=O)CCl)OCc1ccccc1`, the Potency result was “inactive”.

With `N#CC(C#N)=C1C=CC=CN1/C(=C\c1ccco1)C(=O)c1ccc(-c2ccccc2)cc1`, the Potency is 12.6 µM (active).

Consider `CCOc1cc([N+](=O)[O-])cc(/C=N/NC(=O)c2c(-c3ccccc3)noc2C)c1O`, for which the Potency is 14.1 µM (active).

For the compound `COc1ccc(CCNc2cc(C)nc3c(-c4ccc(Cl)cc4)c(C)nn23)cc1OC`, the Potency was 11.2 µM (active).

With `COc1cccc(CN2CCN(c3nc4nonc4nc3N3CCCCC3)CC2=O)c1`, the Potency is 1.78 µM (active).

In the case of `C#CCn1c(S(=O)(=O)Cc2ccc(C)cc2)nc(-c2ccccc2)c1-c1ccccc1`, the Potency was 12.6 µM (active).

As to `CCN(CC)c1ccc(/C=C/c2cccc[n+]2C)c(OC)c1`, the Potency is 0.141 µM (active).

As for `CCC(=O)N1CCN(c2ccc(NC(=O)c3ccc([N+](=O)[O-])o3)cc2Cl)CC1`, the Potency was 7.94 µM (active).

`CN(C(=O)CN1C(=O)CCSc2ccc(S(=O)(=O)N3CCCC3)cc21)c1ccccc1`: the Potency was 7.94 µM (active).

For the compound `O=C(Nc1ccccc1N1CCOCC1)c1cccc(S(=O)(=O)N2CCOCC2)c1`, the Potency was 11.2 µM (active).

Take `Cc1ccccc1-n1c(SCC(=O)c2c(N)n(C3CC3)c(=O)[nH]c2=O)nnc1N1CCOCC1`: the Potency was 7.94 µM (active).

For the compound `Cc1cccc2cc3c(nc12)SC(=NCC1CCCO1)N(Cc1ccco1)C3` (stereo not given), the Potency was 2 µM (active).

As to `CC(C)NC(=O)c1onc(CSc2cccc(F)c2)c1C(=O)O`, the Potency result is “inactive”.

As for `CCn1c(/C=C/N(C(C)=O)c2ccccc2)[n+](CC)c2ccc(Cl)cc21`, the Potency is 1 µM (active).

On to `C#CCOCCOCCOCCNc1nc(N2CCN(C(=O)Cn3cc(CCCCN)nn3)CC2)nc(N2CCN(C(=O)[C@H](C)n3cc(CCCN=C(N)N)nn3)CC2)n1`, for which the Potency was 1 µM (active).

With `O=C(CN1CCCCC1)N/N=C/c1ccc(Cl)cc1`, the Potency result is “inactive”.

Take `COCCn1c(C)cc(C(=O)CSc2cc(C)c3ccc(OC)cc3n2)c1C`: the Potency was 17.8 µM (active).
